# Source: PubChem BioAssay AID686978 (National Center for Advancing Translational Sciences (NCATS), 2013)
# Hit rate of the full screen: of about 420,000 compounds, about 64,000 (15%) were called active. Another 27% or so got no clear call; they are omitted. Calls come from the whole dose curve; as a rule, active = well fitted inhibition curve with a large enough effect; inconclusive = small, poorly fitted or top-dose-only effect; inactive = flat fitted curve, though single readings scatter. Only a sample is shown. Where a call stands in place of a potency, no number is given.
# Assay: qHTS for Inhibitors of human tyrosyl-DNA phosphodiesterase 1 (TDP1): qHTS in cells in absence of CPT; note: nearly all actives have a fitted effect of over 55% in size
# Conditions: DT40 Tdp1-/- hTDP1 cells, no CPT, ATP luminescence, 48 h; activity change, negative = growth inhibition: at 46.2 µM (top of the series)
# How it was run: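 DT40 Tdp1-/-;hTDP1 cells, no CPT (DMSO vehicle only), 400 cells/well; compounds pin-transferred; ≥48 hr, 37 °C; CellTiter-Glo 30 min RT dark, luminescence read.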
# Potency is the fitted concentration of half-maximal effect.
row,SMILES,Potency
1,O=C(Nc1ccccc1)N[C@H]1C[C@H](C(=O)O)Nc2cc(Cl)cc(Cl)c21,inactive
2,COc1ccc2c(c1)OC(O)(C(F)(F)C(F)F)CC2=O (configuration not stated),23.1 µM (active)
3,O=C1CCCCN1CCCC(=O)N1CCCC(Nc2ccc(F)cc2)C1 (configuration not stated),inactive
4,Cc1ccc(Cc2nc(-c3cccc(C)c3)no2)cc1,inactive
5,O=C(Nc1nccs1)C1CCCN1S(=O)(=O)c1cccc2cccnc12 (configuration not stated),inactive
6,CC(=O)Nc1ccc(N2C(=O)C3C4CC(=O)C(c5ccccc54)C3C2=O)cc1 (configuration not stated),inactive
7,COC(=O)COc1ccc2c(=O)c(Oc3ccccc3Br)coc2c1,inactive
8,CCOC(=O)C1=NNC2(c3ccc(Cl)cc3)C(=O)N(c3cc(C)cc(C)c3)C(=O)C12 (configuration not stated),inactive
9,O=C(CN1C(=O)CCn2nc(-c3ccccc3)cc21)NCc1ccccc1,inactive
10,Cc1ccccc1S(=O)(=O)Cc1ccc(C(=O)NCCN2CCCCC2C)o1 (configuration not stated),inactive
11,COc1ccc(C(=O)NCc2ccccc2C)cc1S(=O)(=O)NC1CCCC1,inactive
12,CCOc1cccc(C(=O)Nc2nnc(S(=O)(=O)N(C)c3ccc(C)cc3)s2)c1,23.1 µM (active)
13,CCCc1ccc(OCc2ccc(C(=O)N/N=C/c3cccc([N+](=O)[O-])c3)o2)c(OC)c1,6.51 µM (active)
14,NC(=O)c1ncc(C(F)(F)F)cc1Oc1ccc(F)cc1,inactive
15,CC(C)Oc1ccc(CCC(=O)NNC(=S)NCc2ccccc2)cc1,inactive
16,CC(C)CN(C(=O)c1cccc(S(=O)(=O)N2CCCCC2)c1)C1CCS(=O)(=O)C1 (configuration not stated),inactive
17,Cc1ccc2c(c1)N(CCCC(=O)NCc1cccnc1)C(=O)CO2,inactive
18,Cc1ccc(S(=O)(=O)N2CCC3(CC2)OCCO3)c(C)c1,inactive
19,CC1CCc2c(c3ccccc3[nH]c2=O)O1 (configuration not stated),inactive
20,O=C(CCCCn1c(=O)[nH]c2ccccc2c1=O)NCc1ccc2c(c1)OCO2,inactive
21,Cc1nc2c(ncn2-c2ccccc2)c(=O)n1NC(=O)CN1CCCC1,inactive
22,COc1ccc2c(c1)c(=Cc1ccc(N(C)C)cc1)c1cc(-c3ccccc3)[n+](C)n12,0.92 µM (active)
23,O=S(=O)(NCCc1ccncc1)c1ccccc1,inactive

row,SMILES,Potency
1,CC1CCCN(CC(O)COCc2ccccc2)C1 (configuration not stated),inactive
2,O=C(Nc1ccccc1-c1nnn(CC(=O)N2CCN(c3ccccc3)CC2)n1)c1cccs1,23.1 µM (active)
3,CN(C)C(=O)c1ccc(-c2cncnc2NC2CCNCC2)cc1,inactive
4,O=C(NNS(=O)(=O)c1ccc(F)cc1)c1cnccn1,inactive
5,COc1ccc(CCNC(=O)COc2ccc3c(c2)OCO3)cc1,inactive
6,Cc1ccc(NS(=O)(=O)c2cn(C)c(=O)n(C)c2=O)c(C)c1,inactive
7,COc1ccc(CNC(=O)c2ccc3c(c2)nc2n3CCOC2)c(OC)c1,inactive
8,COc1ccc(C(=O)OCC(=O)Nc2ccc3[nH]c(=O)[nH]c3c2)c(OC)c1OC,inactive
9,O=C(NCC(=O)N1CCN(c2ncc(C(F)(F)F)cc2Cl)CC1)c1ccc(Br)o1,18.4 µM (active)
10,O=C1CCCCC1Sc1ccc(Cl)cc1[N+](=O)[O-] (configuration not stated),inactive
11,COCCNc1cc(NCCOC)c([N+](=O)[O-])cc1[N+](=O)[O-],inactive
12,COc1ccc(N(C)S(=O)(=O)c2cccc3nsnc23)cc1,inactive
13,CC(=O)Oc1c2c(c3c(c1CC=C(C)C)O[C@@]14C(=CC5CC1C(C)(C)OC4(C/C=C(\C)C(=O)O)C5=O)C3=O)OC(C)(CCC=C(C)C)C=C2 (some centres not stated),1.3 µM (active)
14,CCCNC(=O)C1(C)CCN(C(=O)c2ccccc2OC(F)(F)F)C1 (configuration not stated),inactive
15,CN1CCN(C(=O)/C(=C\c2ccc3c(c2)OCO3)NC(=O)c2cccs2)CC1,inactive
16,NC(=O)C1CCN(C(=O)/C(=C/c2ccco2)NC(=O)c2ccccc2)CC1,inactive
17,Cc1nc2ccccc2n1CC(=O)N/N=C/c1cccnc1,inactive
18,COc1ccc(-c2noc(CCC(=O)N3CCN(c4cccc(C)c4)CC3)n2)cc1,13 µM (active)
19,CCS(=O)(=O)c1ccc(-c2cccc(NC(=O)c3ccc(Br)o3)c2)nn1,inactive
20,Clc1ccc(CN2CCCCCC2)cc1Cl,inactive
21,COCCCN1C(=O)c2ccc(C(=O)Nc3ccc(OC)cc3OC)cc2C1=O,inactive
22,N#Cc1ccc(OCC(=O)NC(=O)NC2CCS(=O)(=O)C2)cc1 (configuration not stated),inactive
23,CCCc1nc2c(c(=O)c3ccccc3n2C)c(=O)n1C1CCCCCC1,16.4 µM (active)

row,SMILES,Potency
1,COc1ccc(/C=C/C(=O)c2ccc(NS(=O)(=O)c3ccc(C)cc3)cc2)cc1O,20.6 µM (active)
2,O=C(COC(=O)/C=C/c1ccc(Cl)cc1)NC1CCS(=O)(=O)C1 (configuration not stated),18.4 µM (active)
3,CN(c1ccccc1)S(=O)(=O)c1ccc2[nH]c(=O)[nH]c2c1,inactive
4,CCCCN(C(=O)CSCC(=O)Nc1ccc(OC)cc1)c1c(N)n(CCC)c(=O)[nH]c1=O,inactive
5,COc1ccc(CNc2ncncc2-c2ccccc2C)c(OC)c1,inactive
6,Cc1ccccc1Nc1nc(-c2cccnc2)cs1,inactive
7,Cc1[nH]c2c(C(=O)N3CCCC(CCC(=O)NCc4ccccc4F)C3)cccc2c1C (configuration not stated),20.6 µM (active)
8,CCCCCCSc1ccc([C@@H]2[C@@H]3C(=O)N(CC)C(=O)[C@@H]3[C@]3(C(=O)OC)CCCCN23)cc1OC,25.9 µM (active)
9,O=C(CN1CCN(c2ccc(F)cc2)CC1)Nc1ccccc1,inactive
10,Cc1cccc(CS(=O)(=O)c2ncc(Cl)c(C(=O)Nc3ccc(F)cc3)n2)c1,1.84 µM (active)
11,CCOC(=O)c1ccccc1NC(=O)c1nn(-c2ccc(OC)c(Cl)c2)c(=O)c2c1c1ccccc1n2C,inactive
12,COc1ccc(CCNC(=O)COC(=O)Cc2cc(OC)c(OC)c(OC)c2)cc1,inactive
13,COc1ccc(/C(N)=N/OC(=O)Oc2ccccc2)cc1,inactive
14,COCCNC(=O)c1ccccc1-c1nc(-c2ccccc2Cl)no1,inactive
15,CCS(=O)(=O)Nc1cc(C(=O)OC)ccc1C(=O)OC,inactive
16,Cc1ccc(NCc2n[nH]c(=S)n2-c2ccccc2)cc1Cl,inactive
17,COc1cccc2c(O)cc(=O)n(C)c12,inactive
18,Cn1c(SCC(=O)Nc2cccc(O)c2)nnc1-c1ccc(S(=O)(=O)N2CCOCC2)cc1,inactive
19,O=C(CNC(=O)c1ccccc1)NCC(=O)OCc1ccc(Cl)cc1,inactive
20,Cc1ccc(SCC(=O)NC(=O)NCc2ccco2)c(C)c1,inactive
21,C#CCOc1ccc(/C=C2/C(=O)NN(c3ccccc3)C2=O)cc1OC,inactive
